Peg3 imprint = qHTS Assay for Compounds that Induce Erasure of Genomic Imprints; mouse ES Peg3-LacZ reporter, beta-gal luminescence, 40 h; Potency, µM (highest dose often 60.7 µM), for inactives: at the highest dose activity change, positive = activation, hits mostly activators; actives 0.02% (n = 110,000); AID 1948, 2009; further: potency means the concentration at half of the fitted maximal effect
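Each well holds 300 Peg3LacZ-Neo (maternal) female ES cells incubated 40 h at 37C, 5% CO2. LacZ is measured by BetaGlo luminescence, with AC50 and maximum efficacy derived from dose-response curves.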
p53ts 32C tox = qHTS Screen for Compounds that Selectively Target Cancer Cells with p53 Mutations: Cytotoxicity of p53ts Cells at the Permissive Temperature | H1299-p53A138V at 32C, ATP luminescence viability, 24 h | Potency, µM (highest dose often 46.1 µM), without a hit: at the highest dose activity change, negative = cytotoxicity, hits mostly cytotoxic | actives 0.93% (n = 130,000);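 further: potency means the concentration at half of the fitted maximal effect; 0% = DMSO and -100% = full killing by reference compound; nearly all actives have a fitted effect of over 55% in size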
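Cells: H1299 p53ts (A138V), 600/well, pre-incubated 16–30 h at 37C. Cpd up to 46 uM, 24 h, 32C. Readout: ATPlite luminescence, 20 min RT. Normalization: DMSO vs tamoxifen 100 uM. AC50 by Hill equation.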
HBB splice mod = qHTS Assay for Modulators of Hemoglobin Beta Chain Splicing. HBB splicing reporter cell assay, activation; EGFP reporter with mutant IVS2-654 intron; response scale: normalised to 500 nM splice-correcting PNA. Potency, µM (highest dose often 46.1 µM), for the others: at the top dose activation, hits mostly activators. actives 0.06% (n = 65,000); further: potency means the concentration at half of the fitted maximal effect; 0% is about no effect
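Compounds were applied for 2 days to HeLa EGFP-654 cells, 500/well in Optimem with 2% FCS. The reporter's EGFP is disrupted by mis-splicing of beta-globin intron IVS2-654. Readout: summed well GFP fluorescence from 488 nm laser scanning; reference was 500 nM antisense […] 654 PNA.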
Ub-GFP proteasome = Ubiquitin-GFP Assay; AID 526, 2006; 67,000 tested, under 10 active; Potency, µM (top dose mostly 45.9 µM), for inactives: at the highest dose activation (GFP accumulation), usual class: activators; Ubiquitin-GFP reporter cells, proteasome inhibition, GFP fluorescence; response scale: untreated = 0%, 10 µM MG-132 = 100%; active means well fitted activation curve with a large enough effect, not every such curve was filed as active; inconclusive means small, poorly fitted or top-dose-only effect, or another doubt; inactive means no such curve, though single readings can be large or run the other way; further: potency means the concentration at half of the fitted maximal effect
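Reporter cells (U2OS, ubiquitin-G76V-GFP fusion) are plated overnight, then treated 4 hr at 37 °C with compound titrations from 46 uM down to 2.9 nM. Activity is scaled against untreated cells and 10 uM MG-132.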
p53ts 39C tox = qHTS Screen for Compounds that Selectively Target Cancer Cells with p53 Mutations: Cytotoxicity of p53ts Cells at the Nonpermissive Temperature; H1299-p53A138V viability at 39C, ATP luminescence, 24 h; Potency, µM (doses to about 46.1 µM), inactives show top-dose activity change, negative = cell killing, hits mostly cytotoxic; actives 1.5% (n = 130,000); AID 902, 2007; further: potency means the concentration at half of the fitted maximal effect; on the % scale 0 is the no-effect control and ±100 the full control effect; nearly all actives have a fitted effect of over 55% in size
Epigenetic mod = qHTS Assay for Epigenetic Modulators | Potency, µM (highest dose often 46.1 µM), without a hit: at the top dose GFP derepression (activation) | mouse C127i GFP locus derepression, cytometry, 30 h | actives 0.09% (n = 68,000); further: % of control where 0% means no effect
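Read-out is the number of GFP-positive cells, scored as fluorescent objects 20 to 120 um wide, reflecting derepression of a silenced CMV-GFP reporter in murine C127i cells after 30 h compound exposure at 37 C.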
Starred values were filed as active, the others as inactive; ? = inconclusive; . = not tested or not shown; [ ] = remark or other dose. Shown are actives, neighbours in structure and some others; about 1.6% of the full set was active somewhere. Unless noted, the call rests on the fitted dose curve; in most records, active means well fitted curve in the direction sought with a large enough effect; inconclusive means small, poorly fitted or top-dose-only effect, or another doubt; inactive means no such curve, though single readings can be large; an effect the other way counts as inactive or inconclusive.

SMILES	Peg3 imprint	p53ts 32C tox	HBB splice mod	Ub-GFP proteasome	p53ts 39C tox	Epigenetic mod
CCOc1ccc(C(=O)Nc2cccc(C)n2)cc1	.	5µM*	.	10%	?	1%
COC(=O)C1=C(N)Oc2cc(C)oc(=O)c2C1c1ccncc1 (stereo not given)	.	.	.	.	.	1%[20.6 µM]
CCOc1ccccc1NC(=O)Nc1ccc2nc(N3CCN(C)CC3)cc(C)c2c1	-8%[10.9 µM]	?	.	.	10µM*	.
CN(c1ccccc1C(=O)Nc1ccc2c(c1)OCO2)S(C)(=O)=O	10%	3%	0%	3%	9%	2%
CCCCN(CC)CCNc1c(N2CCN(C(=O)OCC)CC2)c(=O)c1=O	-4%	0%	0%	0%	-3%	2%
CCNc1ncc2nc(-c3cccs3)c(=O)n(-c3ccccc3)c2n1	?	2%	13µM*	?	-7%	8%[9.22 µM]
O=C(NCCc1ccccc1Cl)c1ccc2c(c1)nc1n2CCOC1	-19%[10.9 µM]	16µM*	.	.	4µM*	.
COc1ccc(-c2nc3cnc(Nc4ccccc4)nc3n(C[C@H]3CCCO3)c2=O)cc1	-7%	-17%	1%	6%	3%	0%[9.22 µM]
Cc1nc2nc(-c3ccccc3)cc(=O)n2[nH]1	-89%	16µM*	-2%[57.5 µM]	2%	13µM*	2%
COc1ccc(OCc2cccc(C(=O)O)c2)cc1	-90%	6.3µM*	-1%	4%	5µM*	0%
Cn1c(=O)n(CC(=O)O)c(=O)c2c1nc1n2CCS1	5%	1%	.	-3%	4%	0%
CN(C)CCNC(=O)C1CCN(Cc2cc3ccccc3n2Cc2ccccc2)CC1	-9%[10.9 µM]	?	.	.	13µM*	.
Cc1ccc(S(=O)(=O)Nc2cccc(-c3ccc(N4CCCCC4)nn3)c2)s1	-11%[10.9 µM]	13µM*	.	.	1µM*	.
O=C(CSc1nnnn1Cc1ccccc1)NCCc1ccccc1	-6%	13%	-1%	-1%	-9%	-1%
CN(C)c1ccc(/C=N/n2ncc3ccccc32)cc1	-69%	13µM*	-1%	9%	16µM*	-1%
COc1ccc(-c2nnc(Nc3nc4c(OC)cccc4s3)o2)cc1	-19%	?	1%	16%	13µM*	-3%
Cc1cc(C)n2c(Nc3ccc4c(c3)OCCO4)c(-c3ccccc3)nc2n1	-7%[10.9 µM]	1%	.	.	1%	.
Cc1ccc(S(=O)(=O)c2c(C)nn(C(C)(C)C)c2OC(=O)c2ccco2)cc1	-19%	?	-1%	11%	25µM*	-1%
Cc1cccc(-c2noc(-c3cc(-c4ccc(F)cc4)n[nH]3)n2)c1	14%[10.9 µM]	4%	.	.	-3%	.
CCOC(=O)c1oc2ccccc2c1CSc1nnnn1-c1ccc(OC)cc1	-7%	-3%	4%	16%	-7%	-1%
c1csc(CNc2ccnc(-c3ccc4c(c3)OCO4)n2)c1	-14%	13µM*	-1%	5%	10µM*	-3%[9.22 µM]
CC1CCCN(CCCNC(=O)c2ccc3c(c2)N(Cc2cccc(Cl)c2)C(=O)c2ccccc2S3(=O)=O)C1 (stereo not given)	-17%[10.9 µM]	3%	.	.	13µM*	.
Cc1nn(C)cc1/C=C/C(=O)c1cccs1	.	13µM*	.	.	?	.
Cc1ccc(CNCc2c(C(=O)O)n(Cc3ccc(C)cc3)c3cc(C)ccc23)cc1	-15%[10.9 µM]	?	.	.	?	.
C=CCc1c(C)nc2nc(SCC(=O)Nc3cccc(Cl)c3)nn2c1C	13%[10.9 µM]	-7%	.	.	?	.
SMILES	Peg3 imprint	p53ts 32C tox	HBB splice mod	Ub-GFP proteasome	p53ts 39C tox	Epigenetic mod
CCC(C)Cn1c(/C=C/c2ccccc2)nc2ccccc21 (stereo not given)	-14%[10.9 µM]	?	.	.	13µM*	.
COC(=O)c1c(SCC(=O)Nc2ccccc2OC)[nH]c2ccccc2c1=O	7%[10.9 µM]	-24%	.	.	?	.
CC(C)(C)c1cc(Br)ccc1OCC(=O)Nc1ncn[nH]1	-12%	12%	-4%	-8%	3%	0%
O=C(OCC(=O)N1CCCCCC1)c1n[nH]c(=O)c2ccccc12	-14%	-3%	-8%	-5%	-2%	-1%
COc1ccc(-n2nc3cc(C)c(N)c(Br)c3n2)cc1	-28%	13µM*	0%	1%	13µM*	19%
Cc1ccc(-n2ncc3c(NC4CCCCC4)ncnc32)cc1Cl	-8%[10.9 µM]	?	.	.	?	.
Cc1cc(C)c(NC(=O)Cn2c(=O)n(CCC(=O)NCc3ccccc3Cl)c(=O)c3sccc32)c(C)c1	-3%[10.9 µM]	6%	.	.	-11%	.
CC(C)N(CC(N)=O)C(=O)Cc1coc2cc3c(cc12)CCC3	.	.	.	.	21%	.
CCc1cccc(-n2nnc(-c3nsc(NC(=O)c4cccs4)n3)c2C)c1	-20%[10.9 µM]	-19%	.	.	10µM*	.
O=S(=O)(c1ccc(Oc2ccc(S(=O)(=O)N3CCOCC3)cc2)cc1)N1CCOCC1	-10%	-8%	-3%[0.0738 µM]	-20%[9.17 µM]	-1%	0%
Cc1onc(-c2c(F)cccc2Cl)c1C(=O)N[C@H]1C(=O)N2[C@H]1SC(C)(C)[C@H]2C(=O)O	-2%[16.8 µM]	2%[20.6 µM]	-2%[20.6 µM]	6%[20.5 µM]	4%[20.6 µM]	5%[20.6 µM]
Cc1ccc(NC(=O)N2CCC(c3ccccc3)C2)cc1C (stereo not given)	-12%[10.9 µM]	?	.	.	13µM*	.
COc1ccc(C(=O)Nc2cccc(C)c2)cc1	-87%	6.3µM*	-1%[0.0738 µM]	-3%[9.17 µM]	5µM*	-2%
Cc1ccc(C(CC(=O)NCC2(c3ccccc3)CCCC2)c2ccccc2)c(O)c1 (stereo not given)	-5%[10.9 µM]	-27%	.	.	16µM*	.
COCCCNC(=O)c1ccc2c(c1)nc1n2CCCCC1	-5%[10.9 µM]	?	.	.	10µM*	.
Cc1ccc(Cl)cc1N1CCN(C(=O)c2cnn(-c3ccc(Cl)cc3)c2C2CCNCC2)CC1	-3%[10.9 µM]	-12%	.	.	0%	.
COc1ccccc1NC(=O)N1CCN(c2nnc(C)c3c(C)n(-c4ccc(Cl)cc4)nc23)CC1	-15%[10.9 µM]	2%	.	.	-13%	.

High-throughput results deposited in PubChem BioAssay by National Center for Advancing Translational Sciences (NCATS).
